Laboratory results taken from PubChem BioAssay AID652283 (National Center for Advancing Translational Sciences (NCATS), 2013).
Values joined by “and” are separate entries in the source; they are usually repeats but may differ in a detail not shown here. Equal values may be shown once. Results filed as inconclusive are left out. A structure can be active in one record and inactive in another. Active and inactive are the calls of the source. Calls come from the whole dose curve; as a rule, active = well fitted inhibition curve with a large enough effect; inconclusive = small, poorly fitted or top-dose-only effect; inactive = no such curve, though single readings can be large or run the other way.

Assay: qHTS Assay for Lipid Storage Modulators: COS7 Assay against Probe and Analogs
Details: COS7 lipid droplet area, BODIPY imaging, 18 h; cells loaded with 400 µM oleic acid
Description: Storing lipids as a reservoir for energy or the anabolism of elementary metabolites is a common feature of probably all cells and is conserved from bacteria to humans. The universal cellular lipid storage organelle is the so-called lipid storage droplet (LD). Although ubiquitous, LDs share a simple structure composed of a hydrophobic core that harbors the storage lipids, which is shielded by a droplet-specific phospholipid monolayer to which proteins are attached. The current model of LD biogenesis involves an incorporation of the lipid core into the membrane leaflets of the endoplasmic reticulum (ER) followed by a subsequent budding-like maturation of a LD, which ultimately pinches off. Once released, LD volume can increase by localized lipogenesis or fusion of existing droplets. Storage lipids are re-mobilized enzymatically by lipase activity. Lipase regulation in the adipocyte is heavily studied and involves multiple components including catecholamine signaling, the LD-associated proteins Perilipin and comparative gene identification-58 (CGI-58) and at least two lipases named hormone sensitive lipase (HSL) and adipocyte triglyceride lipase (ATGL). LD regulation outside of the adipocyte is poorly understood and only few components are known. However, there is an urgent need to learn more about ectopic fat depots as mislocalized storage of lipids, for example in the liver or muscle, is an eminent health problem associated with insulin resistance or the metabolic syndrome. We developed a laser-scanning cytometer assay to enable 1,536-well screening and combined the results of the small molecules screen with an RNAi database based on lipid storage. In this assay we tested analogs of the probe against a mammalian cell line (COS7), to see if these small molecules could disrupt lipid storage. NIH Molecular Libraries Probe Production Centers Network [MLPCN] NIH Chemical Genomics Center [NCGC] MLPCN Grant: MH085686 Assay Submitter (PI): Mathias Beller, Max-Planck-Institut fur Biophysikalische Chemie
COS7 cells were obtained from ATCC (CRL-1651), 5500 cells/well were dispensed into Corning 96 well imaging plate (catalog # 3340), and cultured in 100 uL of 1:1 DMEM medium (PAA) contain 10% fetal bovine serum (FBS) for 24 hours at 37 degrees C, 95% humidity, and 5% CO2. The medium was exchanged for compound treatment. Compound treatment occurred in 150 microL serum reduced medium (5% FBS) and 0.2% DMSO in presence of 400 microM oleic acid for 17-18 h. Cells were then fixed (3.7 % formaldehyde in PBS, 5 min), permeabilized (0.1% Triton X100, 5 min) and washed three times with PBS. Lipid droplets (1:2000 BODIPY 493/503) and nuclei (1:1000 Hoechst 33342) were stained for 1h. Imaging was performed in a Zeiss Axiovert automatic microscope. Number of lipid droplet accumulated in […] cells were analyzed using visual examination of the microscopic images and additional quantification by image segmentation using Cell Profiler.

Max response, inactive:
CCOC(=O)C1CCN(C(=O)C2(NC(=O)Nc3ccccc3Cl)CC2)CC1 -17.2%, CCNC(=O)C1CCN(C(=O)C(C)(C)NC(=O)Nc2ccccc2Cl)CC1 -3.83%, O=C(Nc1cccc2c1cnn2-c1ccc(F)cc1)c1ccccn1 3.22%, CCOC(=O)C1CCN(C(=O)C(C)(C)NC(=O)Nc2ccc(CN3CCOCC3)cc2)CC1 -3.75%, CN(C)CC(=O)NC1CCCc2c1cnn2-c1ccc(F)cc1F (stereo not given) 19.8%, COc1cc(C)c(Sc2cnc(NC(=O)c3ccc(CNC(C)C(C)(C)C)cc3)s2)cc1C(=O)N1CCN(C(C)=O)CC1 (stereo not given) -8.98%, O=C(NC1CCCc2c1cnn2-c1ccc(F)cc1F)c1cnccn1 (stereo not given) -14.9%, CCOC(=O)C1CCN(C(=O)CNC(=O)Nc2ccccc2Cl)CC1 11.1%, O=C(NC1CCCc2c1cnn2-c1ccc(F)cc1F)C1CC1 (stereo not given) 3.35%, CCOC(=O)C1CCN(C(=O)C(C)(C)NC(=O)Nc2ccc(F)c(F)c2)CC1 -20.8%, CCOc1ccc(CCNC(=O)c2csc(Br)n2)cc1OCC -17.2%, O=C(NCCc1ccc(O)c(O)c1)c1cc2sccc2n1Cc1ccccc1 20.9%, CCOC(=O)C1CCN(C(=O)C(C)(C)NC(=O)Nc2cccc(C(=O)OC)c2)CC1 9.87%, O=C(NC1CCCc2c1cnn2-c1ccc(F)cc1F)c1ccccn1 (stereo not given) 16%, CC(C)(C)OC(=O)NCCOCCOCCOCCn1ncc2c1CCCC2NC(=O)c1ccccn1 (stereo not given) 0.489%, CCn1c(C(=O)NCCc2ccc(OC)cc2)cc2sccc21 14.9%, O=C(NC1CCCc2c1cnn2-c1ccc(F)cc1F)c1ccc(C2(C(F)(F)F)N=N2)cc1 (stereo not given) 3.15%, O=C(NC1CCCc2c1cnn2-c1ccc(F)cc1F)c1ccn[nH]1 (stereo not given) -5.9%, O=C(NC1CCCc2c1cnn2CCO)c1ccccn1 (stereo not given) 14.9%, CCOC(=O)C1CCN(C(=O)C(C)(C)NC(=O)Nc2ccc([N+](=O)[O-])cc2)CC1 8.04%, O=C(N[C@H]1CCCc2c1cnn2-c1ccc(F)cc1F)c1ccccn1 6.84%, COc1cc(Nc2ncc(F)c(Nc3ccc4c(n3)NC(=O)C(C)(C)O4)n2)cc(OC)c1OC -7.73%, Cc1ccc(NC(=O)c2ccc(CN3CCN(C)CC3)cc2)cc1Nc1nc(-c2cccnc2)cs1 -0.902%

Potency, active:
CC(NCc1ccc2c(c1)nc(NC(=O)c1ccc(-c3cn[nH]c3)s1)n2CC(C)(C)O)C(C)(C)C (stereo not given) 4.69 µM, O=C(NC1CCCc2c1cnn2-c1cccc(O)c1)c1ccccn1 (stereo not given) 4.18 µM, O=C(NC1CCCc2c1cnn2-c1ccc(F)cc1F)c1ccccc1 (stereo not given) 14.8 µM, CCOC(=O)C1CCN(C(=O)C2(NC(=O)Nc3ccc(F)cc3F)CCCCC2)CC1 16.6 µM, O=C(NC1CCCc2c1cnn2-c1ccc(O)cc1)c1ccccn1 (stereo not given) 10.5 µM, CCOC(=O)C1CCN(C(=O)C(C)(C)NC(=O)Nc2ccc(Oc3ccccc3)cc2)CC1 6.62 µM, CCOc1cc(CCNC(=O)c2cc3sccc3n2Cc2ccccc2)cc(F)c1OCC 2.35 µM, CCOc1ccc(CCNC(=O)c2cc3c(s2)CCC3)cc1OCC 11.8 µM, CCOc1ccc(CCNC(=O)c2cc3sccc3n2Cc2ccc(-n3cncn3)cc2)cc1OCC 5.9 µM, O=C(NC1CCCc2c1cnn2-c1ccc(F)cc1F)c1ccccn1 (stereo not given) 16.6 µM and 14.8 µM, CCOc1ccc(CCNC(=O)c2cc3ccccc3n2C)cc1OCC 16.6 µM, CCOc1ccc(CCNC(=O)c2ccnn2Cc2cccc(C)c2)cc1OCC 13.2 µM, CCOC(=O)C1CCN(C(=O)C(C)(C)NC(=O)Nc2cccc(OC)c2)CC1 16.6 µM, CCOC(=O)C1CCN(C(=O)C(C)(C)NC(=O)Nc2ccc(-c3ccccc3)cc2)CC1 10.5 µM, CCOc1ccc(CCNC(=O)c2cc3ccccc3o2)cc1OCC 29.6 µM, CCOc1ccc(CCNC(=O)c2cc3ccccc3n2Cc2ccc(Cl)c(F)c2)cc1OCC 0.332 µM, O=C(NCCc1ccc(OCC(F)(F)F)c(OCC(F)(F)F)c1)c1cc2sccc2n1Cc1ccccc1 2.96 µM
